In PubChem BioAssay (EPA / NIEHS):
Inconclusive results are not listed. Where a structure was tested more than once in an assay, its records may differ in their call. Activity calls are given as the source filed them. How the source made its calls: active means hit-call score of the fitted dose curve at least 0.9, where 1 is the maximum; inconclusive means response in the unintended direction; inactive means score below 0.9.

Test: CCTE_Shafer_MEA_dev_LDH: CCTE's Lactate Dehydrogenase Assay for Cytotoxicity in the Neural Network Formation Assay, Shafer Lab (AID 2284068);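 further: exposure for twelve days from plating with re-dosing on DIV 5 and 9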
Procedure: CCTE_Shafer_MEA_dev assay is conducted using Axion Biosystems 48 well microelectrode array (MEA) plates and Maestro recording system. Each well of the MEA plate contains a grid of 16 microelectrodes embedded in the culture surface. Electrically active cells, such as neurons, can be cultured over the electrodes, and electrical activity in these cells can be recorded extracellularly. The spontaneous firing of neurons is captured from each electrode on a microsecond timescale providing both temporally and spatially precise data. […] The CCTE_Shafer_MEA_dev assay uses primary cultures of rat cortical neurons. Recordings are made on days post-plating 5, 7, 9 and 12. As these cultures mature over time, neural networks develop functional activity and form cohesive networks in which electrical activity can be highly coordinated. CCTE_Shafer_MEA_dev_LDH is 1 of 19 assay components of the CCTE_Shafer_MEA_dev assay. It measures the lactate dehydrogenase enzyme activity using spectrophotometry.Data from the assay component CCTE_Shafer_MEA_dev_LDH was analyzed into 1 assay endpoint. This assay endpoint, CCTE_Shafer_MEA_dev_LDH, was analyzed in the positive analysis fitting direction relative to DMSO as the negative control and baseline of activity. Using a type of viability reporter, loss-of-signal activity can be used to understand cell viability.
On the day prior to culture, each well was coated thoroughly with 150 uL of 0.05% polyethyleneimine (PEI, Sigma Cat P3143) in 50 mM HEPES (Sigma Cat H7523) at a pH of 8. The plate was incubated at 37C for one hour. PEI was rinsed out with 500 uL of sterile water three times. Plates were stored at 4C until the day of culture. This culture was plated at a seeding density of 1.5 x 10^5 cells/well on a 48-well MEA plate, prepared as described above. Cells were administered via a 25 uL media/laminin ([…]; Sigma Cat L2020-1MG) drop directly onto the microelectrode array, as adding the cells with the laminin results in better attachment than pre-coating with laminin. After 2 hours, an additional 475 uL of cortical media was added and the cells returned to the incubator. Exposure starts at day 0 of plating and is continued over twelve days of network development until the experiment is terminated. Cells are fed with fresh medium on DIV 5 and 9, following the recordings on those days. The entire volume of media in the well is exchanged and any vehicle or compound treatment is renewed. Complete details are found in OP-NHEERL/ISTD/SBB/TJS/2015-03-r0 (available on request, email shafer.tim@epa.gov). Measurement of the electrical activity is non-invasive, and recordings can be made from the same plate over multiple different days of the culture. In cortical neurons, this allows for the measurement of extracellular action potentials over the period during which networks form in the MEA plate.

| Structure (SMILES) | outcome | AC50 |
| --- | --- | --- |
| CC1CCCC1.[C-]#[O+].[C-]#[O+].[C-]#[O+].[Mn] | inactive |  |
| NCCc1cc(O)c(O)cc1O |  | 6.82 µM (active) |
| C/C(=C/C=C/[C@@H](C)C(=O)O)[C@H]1CN[C@H](C(=O)O)[C@H]1CC(=O)O |  | 6.75 µM (active) |
| Brc1ccc(Oc2cc(Br)c(Br)cc2Br)c(Br)c1 |  | 11.9 µM (active) |
| c1ccc2c(c1)cc1ccc3cccc4ccc2c1c34 | inactive |  |
| CN1C(=O)CN=C(c2ccccc2)c2cc(Cl)ccc21 | inactive |  |
| COP(=O)(OC)SCN1C(=O)c2ccccc2C1=O | inactive |  |
| [CH3][Sn]([CH3])[CH3] |  | 0.174 µM (active) |
| CCCCC(CC)COC(=O)c1cc(Br)c(Br)c(Br)c1Br (stereo not given) |  | 15.9 µM (active) |
| CP(=O)(O)CC[C@H](N)C(=O)O | inactive |  |
| Cn1nc(C(F)(F)F)c(CS(=O)(=O)C2=NOC(C)(C)C2)c1OC(F)F |  | 80.6 µM (active) |
| Brc1ccc(Oc2ccc(Br)cc2Br)c(Br)c1 | inactive | 12.3 µM (active) |
| CC1(C)C(C=C(Cl)c2ccc(Cl)cc2)C1C(=O)OC(C#N)c1ccc(F)c(Oc2ccccc2)c1 (stereo not given) |  | 14.3 µM (active) |
| CCOP(=S)(OCC)SCS(=O)C(C)(C)C (stereo not given) | inactive |  |
| C[n+]1ccc(-c2cc[n+](C)cc2)cc1 |  | 1.71 µM (active) |
| O.O.O.O.O.[Cd+2].[Cd+2].[Cl-].[Cl-].[Cl-].[Cl-] |  | 0.499 µM (active) |
| CC(=O)[O-].CC(=O)[O-].O.O.O.[Pb+2] |  | 23.7 µM (active) |
| COC(=O)[C@H]1[C@@H](OC(=O)c2ccccc2)C[C@@H]2CC[C@H]1N2C | inactive |  |
| CC1(C)[C@@H](C=C(Cl)Cl)[C@@H]1C(=O)O[C@@H](C#N)c1ccc(F)c(Oc2ccccc2)c1 | inactive |  |
| CC(C)CCCCCCCOP(=O)(Oc1ccccc1)Oc1ccccc1 | inactive |  |

| Structure (SMILES) | outcome | AC50 |
| --- | --- | --- |
| CCOP(=O)(OCC)SCSCC | inactive |  |
| CC1(C)C(C=C(Cl)Cl)C1C(=O)O[C@H](C#N)c1cccc(Oc2ccccc2)c1 (stereo not given in full) |  | 5.77 µM (active) |
| [Cd+2].[Cl-].[Cl-] |  | 1.51 µM (active) |
| CNC(=N[N+](=O)[O-])NCC1CCOC1 (stereo not given) | inactive |  |
| CCOP(=O)(O)OCC (tested in a mixture with another compound) | inactive |  |
| CCC1(c2ccccc2)C(=O)NC(=O)NC1=O | inactive |  |
| CCOP(=O)(Oc1cnc(C(C)(C)C)nc1)OC(C)C (stereo not given) |  | 11.4 µM (active) |
| O=C(O)CNCP(=O)(O)O | inactive |  |
| CP(=O)(O)CCC(N)C(=O)O (stereo not given) | inactive |  |
| CN[C@]1(c2ccccc2Cl)CCCCC1=O |  | 9.27 µM (active) |
| C#CCN(C)[C@H](C)Cc1ccccc1 | inactive |  |
| O=[As]O |  | 1.09 µM (active) |
| [CH3][Hg][Cl] |  | 0.182 µM (active) |
| C[n+]1ccc(-c2ccccc2)cc1 |  | 4.7 µM (active) |
| CCOP(=O)(OCC)OC(Cl)C(Cl)(Cl)Cl (stereo not given) |  | 0.825 µM (active) |
| c1ccc2cc3c(cc2c1)-c1cccc2cccc-3c12 | inactive |  |
| CC(=O)[O-].[Tl+] | inactive |  |
| CCC[CH2][Sn]([CH2]CCC)([CH2]CCC)[O][Sn]([CH2]CCC)([CH2]CCC)[CH2]CCC |  | 0.0328 µM (active) |
| CCOP(=O)(OCC)SCSC(C)(C)C |  | 49.5 µM (active) |
